Records with an inconclusive call do not appear. Calls of active or inactive are those of the source.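 The calls were made as follows, unless noted: active = normalized viability below 100% at a tested concentration; inactive = the rest.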
How the values were obtained:
[1] = growth inhibition of DIPG glioma cells, dose response, cell-based, SU-DIPG-XVII, MIPE5.0, CellTiter-Glo, qHTS (AID 1347060; cut-off not given, nearly all actives have AC50 up to about 26 µM;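 as to AC50: cells exposed to compound for 48 hours before viability readout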); conditions: SU-DIPG-XVII viability, CellTiter-Glo ATP luminescence
[2] = growth inhibition of DIPG glioma cells, dose response, cell-based, SU-DIPG-XIII, MIPE4.0, CellTiter-Glo, qHTS (AID 1347061; cut-off not given, nearly all actives have AC50 up to about 37 µM;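 also: cells exposed to compound for 48 hours before readout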); conditions: SU-DIPG-XIII viability, CellTiter-Glo ATP luminescence
[3] = growth inhibition of DIPG glioma cells, dose response, cell-based, JHH-DIPG-1, MIPE4.0, CellTiter-Glo, qHTS (AID 1347062; cut-off not given, nearly all actives have AC50 up to about 27 µM;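 as to AC50: cells exposed to compound for two days before readout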); conditions: JHH-DIPG-1 viability, CellTiter-Glo ATP luminescence
[4] = growth inhibition of DIPG glioma cells, dose response, cell-based, SU-DIPG-XIII, MIPE5.0, CellTiter-Glo, qHTS (AID 1347064; cut-off not given, nearly all actives have AC50 up to about 23 µM;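 as to AC50: cells exposed to compound for 48 hours before the viability read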); conditions: SU-DIPG-XIII viability, CellTiter-Glo ATP luminescence
[5] = viability loss in pontine glioma line – cell-based, SU-DIPG-XXV, MIPE5.0, CellTiter-Glo, qHTS, dose response (AID 1347065; cut-off not given, nearly all actives have AC50 up to about 26 µM;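 also: cells exposed to compound for 48 hours before ATP readout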); conditions: CellTiter-Glo ATP luminescence
[6] = SU-DIPG-VI glioma cell viability, MIPE4.0 library, CellTiter-Glo luminescence, qHTS (AID 1347066; cut-off not given, nearly all actives have AC50 up to about 30 µM;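 also: cells exposed to compound for 48 hours before readout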); conditions: CellTiter-Glo ATP luminescence
[7] = JHH-DIPG-1 glioma cell viability, MIPE5.0 library, CellTiter-Glo luminescence, qHTS (AID 1347067; cut-off not given, nearly all actives have AC50 up to about 26 µM;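 also: cells exposed to compound for 48 hours before readout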); conditions: JHH-DIPG-1 glioma viability, CellTiter-Glo ATP luminescence
[8] = SU-DIPG-XXV glioma cell viability, MIPE5.0 library, qHTS (AID 1347068; cut-off not given, nearly all actives have IC50 up to about 30 µM;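 as to IC50: cells exposed to compound for 48 hours before viability readout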)
[9] = sensitizers of A549 cells to miR-34 induction, primary screen, imaging, A549 dox-inducible miR-34, nuclei and caspase counts (AID 1347080;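 active = compounds whose cell count with miR-34 switched on is under 0.7 times the count with it off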); conditions: A549 miR-34 inducible, Hoechst nuclei count, 48 h
[10] = survival rescue of mitochondrial mutant cells in low glucose, primary screen, MELAS cybrids, Rieske KO mouse fibroblasts, CellTiter-Glo (AID 1508586;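 active = mean z-score across replicates of 1.96 or higher in either the MELAS or the Rieske mutant cell line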;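 also: z relative to plate mean and SD of compound and empty wells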)
[11] = ovarian cancer cell viability with rucaparib, profiling panel, oncology-focused library, rucaparib conditional (AID 1508598); conditions: patient-derived ovarian cancer cells, CellTiter-Glo viability, 144 h, stronger effect = lower value
[12] = modifiers of HSF1 nuclear foci, imaging, Selleck Cancer Library (AID 1347162; in the data active = plate-normalised HSF1 focus index below about 0.46); conditions: human cells, at 10 µM; SSMD: measured here: HSF1 foci SSMD mean; cell count: measured here: cell number; plate-normalised HSF1 focus index: stronger effect = lower value
[13] = growth inhibition of DIPG glioma cells, dose response, cell-based, SU-DIPG-IV, MIPE4.0, CellTiter-Glo, qHTS (AID 1347063; cut-off not given, nearly all actives have AC50 up to about 30 µM;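 also: compound exposure lasted 48 hours before the viability readout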); conditions: SU-DIPG-IV viability, CellTiter-Glo ATP luminescence
[14] = stronger effect = lower value, cell number ratio, induced over uninduced
[15] = measured here: relative caspase fold change +Dox/-Dox
[16] = measured here: total cells with miR-34 induction, stronger effect = lower value
[17] = measured here: total cells without miR-34 induction
[18] = MELAS cybrid survival, CellTiter-Glo 48 h, stronger effect = higher value
[19] = Rieske KO mouse fibroblast survival, CellTiter-Glo 72 h
[20] = at 0.000305 µM, OCI-C5x cells, with rucaparib 10 µM, 100% = cells with rucaparib alone
[21] = at 0.000305 µM, OCI-C5x cells, without rucaparib
[22] = at 0.000305 µM, OCI-P5x cells, with rucaparib 20 µM, 100% = cells with rucaparib alone
[23] = at 0.000305 µM, OCI-P5x cells, without rucaparib
[24] = at 0.00122 µM, OCI-C5x cells, with rucaparib 10 µM, 100% = cells with rucaparib alone
[25] = at 0.00122 µM, OCI-C5x cells, without rucaparib
[26] = at 0.00122 µM, OCI-P5x cells, with rucaparib 20 µM, 100% = cells with rucaparib alone
[27] = at 0.00122 µM, OCI-P5x cells, without rucaparib
[28] = at 0.00488 µM, OCI-C5x cells, with rucaparib 10 µM, 100% = cells with rucaparib alone
[29] = at 0.00488 µM, OCI-C5x cells, without rucaparib
[30] = at 0.00488 µM, OCI-P5x cells, with rucaparib 20 µM, 100% = cells with rucaparib alone
[31] = at 0.00488 µM, OCI-P5x cells, without rucaparib
[32] = at 0.0195 µM, OCI-C5x cells, with rucaparib 10 µM, 100% = cells with rucaparib alone
[33] = at 0.0195 µM, OCI-C5x cells, without rucaparib
[34] = at 0.0195 µM, OCI-P5x cells, with rucaparib 20 µM, 100% = cells with rucaparib alone
[35] = at 0.0195 µM, OCI-P5x cells, without rucaparib
[36] = at 0.0781 µM, OCI-C5x cells, with rucaparib 10 µM, 100% = cells with rucaparib alone
[37] = at 0.0781 µM, OCI-C5x cells, without rucaparib
[38] = at 0.0781 µM, OCI-P5x cells, with rucaparib 20 µM, 100% = cells with rucaparib alone
[39] = at 0.0781 µM, OCI-P5x cells, without rucaparib
[40] = at 0.313 µM, OCI-C5x cells, with rucaparib 10 µM, 100% = cells with rucaparib alone
[41] = at 0.313 µM, OCI-C5x cells, without rucaparib
[42] = at 0.313 µM, OCI-P5x cells, with rucaparib 20 µM, 100% = cells with rucaparib alone
[43] = at 0.313 µM, OCI-P5x cells, without rucaparib
[44] = at 1.25 µM, OCI-C5x cells, with rucaparib 10 µM, 100% = cells with rucaparib alone
[45] = at 1.25 µM, OCI-C5x cells, without rucaparib
[46] = at 1.25 µM, OCI-P5x cells, with rucaparib 20 µM, 100% = cells with rucaparib alone
[47] = at 1.25 µM, OCI-P5x cells, without rucaparib
[48] = at 5 µM, OCI-C5x cells, with rucaparib 10 µM, 100% = cells with rucaparib alone
[49] = at 5 µM, OCI-C5x cells, without rucaparib
[50] = at 5 µM, OCI-P5x cells, with rucaparib 20 µM, 100% = cells with rucaparib alone
[51] = at 5 µM, OCI-P5x cells, without rucaparib

CC(C)(N)C(=O)N[C@H](COCc1ccccc1)C(=O)N1CCC2(CC1)CN(S(C)(=O)=O)c1ccccc12
inactive: outcome [1] | outcome [2] | outcome [3] | outcome [4] | outcome [5] | outcome [6] | outcome [7] | outcome [8]

O=C(O)C1=CC(O)C(O)[C@H](O)C1 (some centres undefined)
inactive: outcome [1] | outcome [2] | outcome [3] | outcome [4] | outcome [5] | outcome [7] | outcome [8]

COc1cc2c(Oc3ccc4[nH]c(C)cc4c3F)ncnc2cc1OCCCN1CCCC1
3660: cell count [9, 16]
-0.313: z-score [10, 19]
active: AC50 [1] 1.86 µM | AC50 [2] 6.62 µM | AC50 [3] 20.9 µM | AC50 [4] 2.35 µM | AC50 [5] 2.09 µM | AC50 [6] 23.5 µM | AC50 [7] 11.8 µM | IC50 [8] 16.6 µM | viability [11, 22] 96.3% | viability [11, 23] 88.7% | viability [11, 27] 94% | viability [11, 29] 99.8% | viability [11, 30] 97.5% | viability [11, 31] 91.6% | viability [11, 33] 96.3% | viability [11, 34] 97.8% | viability [11, 35] 93.1% | viability [11, 38] 81.8% | viability [11, 39] 92% | viability [11, 41] 98.1% | viability [11, 42] 91.9% | viability [11, 43] 94.6% | viability [11, 47] 86.9% | viability [11, 50] 76.9% | viability [11, 51] 82.8%
1.09: fold change [9, 15]
3760: cell count [9, 17]
inactive: fold change [9, 14] 0.973 | z-score [10, 18] -0.469 | viability [11, 20] 123% | viability [11, 21] 103% | viability [11, 24] 114% | viability [11, 25] 112% | viability [11, 26] 105% | viability [11, 28] 107% | viability [11, 32] 123% | viability [11, 36] 126% | viability [11, 37] 101% | viability [11, 40] 116% | viability [11, 44] 123% | viability [11, 45] 107% | viability [11, 46] 110% | viability [11, 48] 131% | viability [11, 49] 115%

CC(C)(C)OC(=O)CN(Cc1ccc(Cl)cc1)Cc1ccc([N+](=O)[O-])s1
active: AC50 [1] 18.6 µM | AC50 [4] 16.6 µM | AC50 [5] 11.8 µM
inactive: outcome [2] | outcome [3] | outcome [6] | outcome [8]

Cc1ccc(NC(=O)c2cccc(C(C)(C)C#N)c2)cc1Nc1ccc2ncn(C)c(=O)c2c1
active: AC50 [1] 2.09 µM | AC50 [2] 4.18 µM | AC50 [3] 5.9 µM | AC50 [4] 1.48 µM | AC50 [5] 7.42 µM | AC50 [7] 0.934 µM | viability [11, 22] 95.5% | viability [11, 23] 90.4% | viability [11, 27] 95.5% | viability [11, 31] 99.1% | viability [11, 35] 95% | viability [11, 38] 84.1% | viability [11, 39] 82.8% | viability [11, 42] 68.7% | viability [11, 43] 85.5% | viability [11, 46] 73.2% | viability [11, 47] 81.8% | viability [11, 50] 67.4% | viability [11, 51] 22.1%
5830: cell count [9, 16]
3.15: SSMD [12]
1.09: fold change [9, 15]
6180: cell count [9, 17]
7560: cell count [12]
-1.35: z-score [10, 19]
inactive: outcome [6] | fold change [9, 14] 0.944 | plate-normalised HSF1 focus index [12] 1.12 | z-score [10, 18] 0.493 | viability [11, 20] 126% | viability [11, 21] 104% | viability [11, 24] 129% | viability [11, 25] 115% | viability [11, 26] 107% | viability [11, 28] 128% | viability [11, 29] 109% | viability [11, 30] 107% | viability [11, 32] 116% | viability [11, 33] 124% | viability [11, 34] 109% | viability [11, 36] 115% | viability [11, 37] 121% | viability [11, 40] 112% | viability [11, 41] 125% | viability [11, 44] 108% | viability [11, 45] 127% | viability [11, 48] 127% | viability [11, 49] 140%

C/C=C1\NC(=O)[C@H]2CSSCC/C=C\[C@H](CC(=O)N[C@H](C(C)C)C(=O)N2)OC(=O)[C@H](C(C)C)NC1=O
active: AC50 [1] 0.0833 µM | AC50 [2] 0.0148 µM | AC50 [3] 0.0118 µM | AC50 [13] 0.00935 µM | AC50 [5] 0.059 µM | IC50 [8] 3.72 µM

Cn1c(CNc2ccc(C(=N)N)cc2)nc2cc(C(=O)N(CCC(=O)O)c3ccccn3)ccc21
inactive: outcome [1] | outcome [2] | outcome [3] | outcome [4] | outcome [5] | outcome [6] | outcome [8]

Nc1nc2c(c(=O)[nH]1)N(C=O)[C@H](CNc1ccc(C(=O)N[C@@H](CCC(=O)O)C(=O)O)cc1)CN2
inactive: outcome [1] | outcome [2] | outcome [3] | outcome [4] | outcome [5] | outcome [6] | outcome [7] | outcome [8]

Cc1c(Cn2c(C)nc3c(C(=O)O)cc(N4CCOCC4)cc32)cccc1C(F)(F)F
8050: cell count [9, 16]
8880: cell count [9, 17]
0.358: fold change [9, 15]
0.912: z-score [10, 19]
inactive: outcome [1] | outcome [2] | outcome [3] | outcome [4] | outcome [5] | outcome [6] | outcome [7] | outcome [8] | fold change [9, 14] 0.907 | z-score [10, 18] -0.351

CCc1cccc(CC)c1NC(=O)N1Cc2[nH]nc(NC(=O)c3ccc(N4CCN(C)CC4)cc3)c2C1
2360: cell count [9, 16]
-0.878: z-score [10, 19]
2350: cell count [9, 17]
inactive: outcome [3] | outcome [6] | fold change [9, 14] 1 | z-score [10, 18] -0.115
active: AC50 [1] 0.934 µM | AC50 [2] 14.8 µM | AC50 [4] 2.09 µM | AC50 [5] 0.661 µM
0.697: fold change [9, 15]

C[N+](C)([O-])CCNc1ccc(NCC[N+](C)(C)[O-])c2c1C(=O)c1c(O)ccc(O)c1C2=O
active: AC50 [1] 9.34 µM | IC50 [8] 0.00132 µM
inactive: outcome [2] | outcome [3] | outcome [13] | outcome [6]

Reference: PubChem BioAssay
